Experimental data from PubChem BioAssay.
Activity calls are given as the source filed them. The rule behind the calls is not given here.

Molecular target: Pantothenate synthetase (Mycobacterium tuberculosis (strain ATCC 25618 / H37Rv)) (UniProt P9WIL5)
Experiment: Recombinant Mtb pantothenate synthetase (PanC) inhibitors, coupled enzyme, confirmatory (AID 375);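 note: 0% = full reaction with vehicle and 100% = no enzyme background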
Details: coupled enzyme assay; at 10 µM, stronger effect = higher value

Pantothenate synthetase (Mycobacterium tuberculosis (strain ATCC 25618 / H37Rv)), sequence (P9WIL5 whole entry, looked up): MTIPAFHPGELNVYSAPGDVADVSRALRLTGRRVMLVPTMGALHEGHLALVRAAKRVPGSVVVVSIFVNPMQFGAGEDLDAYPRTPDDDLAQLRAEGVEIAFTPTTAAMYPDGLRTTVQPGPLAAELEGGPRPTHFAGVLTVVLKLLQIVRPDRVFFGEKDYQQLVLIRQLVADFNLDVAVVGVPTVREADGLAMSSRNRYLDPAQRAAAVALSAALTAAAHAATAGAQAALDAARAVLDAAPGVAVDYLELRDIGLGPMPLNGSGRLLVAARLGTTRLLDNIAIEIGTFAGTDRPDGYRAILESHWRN

**Q.** For `CN(C)CCCN1c2ccccc2Sc2ccc(Cl)cc21`, which inhibition is on record?
**A.** 0% (inactive)

**Q.** Which inhibition does the source give for `Oc1cccc(C=NCc2ccccc2)c1O` here?
**A.** 0% (inactive)

**Q.** How did the inhibition turn out when `CCn1c(SCC(=O)Nc2ccccc2F)nc2c(c1=O)SC(C)C2` (stereo not drawn) was run?
**A.** 0% (inactive)

**Q.** How did the inhibition turn out when `O=C(Nc1ncnc2sc3c(c12)CCC3)c1ccco1` was run?
**A.** 0% (inactive)

**Q.** Which inhibition does the source give for `O=C(Nc1ccc(N2CCOCC2)cc1)c1cc2ccccc2o1` here?
**A.** 0% (inactive)

**Q.** `CCOC(=O)c1c(NC(=O)CSc2nnc(-c3cccnc3)o2)sc(C)c1C` was tested. Which inhibition did it give?
**A.** 4% (inactive)

**Q.** `COCCCNC(=O)c1ccc(CS(=O)(=O)c2ccc(OC)cc2)o1` was tested. Which inhibition did it give?
**A.** 9% (inactive)

**Q.** With `CC(C)(C)OC(=O)NCCc1nnc(SCC(=O)c2ccc(Cl)cc2)o1` as the compound, how does the inhibition read?
**A.** 0% (inactive)

**Q.** For `Oc1cccc2ccc(Nc3ccccn3)nc12`, which inhibition is on record?
**A.** 8% (inactive)

**Q.** How did the inhibition turn out when `O=C(O)C1CCCN1C(=O)c1cccs1` (stereo not drawn) was run?
**A.** 7% (inactive)

**Q.** How did the inhibition turn out when `CCOc1ccc(C(=O)N2CCC(C(=O)c3ccc4c(c3)OCCO4)CC2)cc1` was run?
**A.** 7% (inactive)

**Q.** For `CC(=O)Nc1c(-c2ccc(F)cc2)nc2ccccn12`, which inhibition is on record?
**A.** 0% (inactive)

**Q.** How did the inhibition turn out when `Cc1onc(-c2ccccc2)c1C(=O)Nc1ccnn1C1CCCCC1` was run?
**A.** 1% (inactive)

**Q.** Which inhibition does the source give for `CCOC(=O)N1CCN(C(=O)CCc2c(C)nc3c(c(C)nn3-c3ccc(C)c(C)c3)c2C)CC1` here?
**A.** 0% (inactive)

**Q.** How did the inhibition turn out when `COc1ccc(NC(=O)C2CCCN2S(=O)(=O)c2cccc3cccnc23)c(OC)c1` (stereo not drawn) was run?
**A.** 6% (inactive)

**Q.** With `COc1ccc(OC)c(S(=O)(=O)Nc2ccc(O)c3ccccc23)c1` as the compound, how does the inhibition read?
**A.** 8% (inactive)

**Q.** `CC(C)OC(=O)CSc1nnc(-c2ccc(O)cc2)n1Cc1ccccc1` was tested. Which inhibition did it give?
**A.** 0% (inactive)

**Q.** Which inhibition does the source give for `Cc1ccc(N2C(=O)c3ccccc3C2O)nc1` (stereo not drawn) here?
**A.** 1% (inactive)
